Source: PubChem BioAssay AID1159580 (chemical genetic matrix, 2015)
Values joined by “and” are separate entries in the source; they are usually repeats but may differ in a detail not shown here. Identical values can stand only once. Hit rate of the full screen: of about 5,500 compounds, about 2,000 (36%) were called active. Roughly 18% stayed inconclusive and do not appear here. No stated cut-off is given here; in the data, active means normalized growth mostly below about 0.91 (no sharp cut-off); inconclusive means no clear call, values can overlap the other calls; inactive means mostly above about 0.92. Some of the results follow.

Test: chemical genetic growth profiling, strain panel (AID 1159580);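 further: tested at 20 µM; growth read once vehicle control cultures reached saturation at 30 °C; 1 = growth at the plate median or of vehicle wells; lower values mean less growth of the strain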
Settings: S. cerevisiae deletion strains, growth OD

Measured: normalized growth

Nc1ccncc1
inactive: locus YAL013W, strain DEP1, hits give low values 1.02 and 1.01 | locus YAL021C, strain ccr4, hits give low values 0.996 | locus YAL026C, strain drs2, hits give low values 1 | locus YAL030W, strain snc1, hits give low values 0.997 | locus YAL040C, strain CLN3, hits give low values 0.997 | locus YBL061C, strain skt5, hits give low values 0.99 | locus YBR009C, strain hhf1, hits give low values 1 | locus YBR021W, strain FUR4, hits give low values 1.02 | locus YBR023C, strain chs3, hits give low values 0.993 | locus YBR171W, strain sec66, hits give low values 0.979 | locus YBR229C, strain ROT2, hits give low values 0.985 | locus YBR231C, strain swc5, hits give low values 0.994 | locus YBR279W, strain paf1, hits give low values 0.998 | locus YCL011C, strain gbp2, hits give low values 0.995 | locus YCL016C, strain dcc1, hits give low values 1 | locus YCL029C, strain bik1, hits give low values 0.973 | locus YCL061C, strain MRC1 (second series), hits give low values 1 | locus YCL061C, strain MRC1, hits give low values 0.99 | locus YCL069W, strain vba3, hits give low values 0.998 | locus YCR088W, strain abp1, hits give low values 0.981 | locus YDL005C, strain med2, hits give low values 0.991 | locus YDL035C, strain GPR1, hits give low values 1.03 | locus YDL040C, strain nat1, hits give low values 0.989 | locus YDL074C, strain BRE1, hits give low values 1.05 | locus YDL101C, strain DUN1, hits give low values 1.01 | locus YDL134C, strain PPH21, hits give low values 1.02 | locus YDL185W, strain tfp1, hits give low values 0.981 | locus YDL192W, strain arf1, hits give low values 0.98 | locus YDR001C, strain nth1, hits give low values 0.991 | locus YDR069C, strain doa4, hits give low values 1 | locus YDR101C, strain arx1, hits give low values 0.972 | locus YDR137W, strain rgp1, hits give low values 1 | locus YDR150W, strain NUM1, hits give low values 1.02 | locus YDR159W, strain sac3, hits give low values 1 | locus YDR162C, strain NBP2, hits give low values 1.01 | locus YDR195W, strain ref2 1.01 | locus YDR297W, strain sur2, hits give low values 1 | locus YDR318W, strain mcm21, hits give low values 0.955 | locus YDR334W, strain swr1, hits give low values 0.997 | locus YDR335W, strain msn5, hits give low values 0.997 | locus YDR363W, strain ESC2, hits give low values 1.01 | locus YDR388W, hits give low values 0.965 | locus YDR392W, strain spt3, hits give low values 0.994 | locus YDR502C, strain sam2, hits give low values 0.968 | locus YEL003W, strain gim4, hits give low values 1 | locus YEL037C, strain rad23, hits give low values 0.989 | locus YEL061C, strain CIN8 (second series), hits give low values 0.994 | locus YEL061C, strain CIN8, hits give low values 1.01 | locus YER002W, strain NOP16, hits give low values 1.01 | locus YER015W, strain faa2, hits give low values 0.995 | locus YER016W, strain bim1, hits give low values 0.995 | locus YER110C, hits give low values 0.973 | locus YER111C, strain swi4, hits give low values 0.987 | locus YER155C, strain BEM2 (second series), hits give low values 0.947 | locus YER155C, strain BEM2, hits give low values 1.01 | locus YER167W, strain BCK2, hits give low values 1.02 | locus YFR010W, strain ubp6, hits give low values 0.996 | locus YGL078C, strain dbp3, hits give low values 0.982 | locus YGL086W, strain mad1, hits give low values 0.975 | locus YGL167C, strain pmr1, hits give low values 0.992 | locus YGL173C, strain kem1, hits give low values 0.99 | locus YGL227W, strain vid30, hits give low values 0.98 | locus YGL240W, strain doc1, hits give low values 1 | locus YGL248W, strain PDE1, hits give low values 1.02 | locus YGL253W, strain hxk2, hits give low values 1 | locus YGR078C, strain PAC10, hits give low values 1.02 and 1.01 | locus YGR135W, strain pre9, hits give low values 0.971 | locus YGR229C, strain SMI1, hits give low values 1.01 and 1 | locus YGR252W, strain gcn5, hits give low values 0.92 | locus YHR013C, strain ard1, hits give low values 0.999 | locus YHR027C, strain rpn1, hits give low values 0.998 | locus YHR030C, strain SLT2, hits give low values 1.01 and 0.98 | locus YHR079C, strain IRE1 (second series), hits give low values 0.965 | locus YHR079C, strain IRE1, hits give low values 0.961 | locus YHR094C, strain hxt1, hits give low values 0.974 | locus YHR129C, strain ARP1, hits give low values 1.01 | locus YHR142W, strain chs7, hits give low values 0.993 | locus YHR200W, strain rpn10, hits give low values 0.96 | locus YIL066C, strain RNR3, hits give low values 1.03 | locus YIL073C, strain SPO22, hits give low values 0.993 | locus YIL125W, strain kgd1, hits give low values 0.991 | locus YIR030C, strain dcg1, hits give low values 0.975 | locus YJL092W, strain hpr5, hits give low values 0.99 | locus YJL095W, strain BCK1 (second series), hits give low values 0.991 | locus YJL095W, strain BCK1, hits give low values 0.978 and 0.981 | locus YJL115W, strain asf1, hits give low values 0.984 | locus YJL129C, strain trk1, hits give low values 0.988 | locus YJL134W, strain LCB3, hits give low values 1.01 | locus YJL154C, strain vps35, hits give low values 0.992 | locus YJL164C, strain tpk1, hits give low values 1.01 | locus YJL166W, strain qcr8, hits give low values 0.989 | locus YJL168C, strain set2, hits give low values 0.963 | locus YJL187C, strain SWE1 (second series), hits give low values 1.03 | locus YJL187C, strain SWE1, hits give low values 1 | locus YJR043C, strain POL32, hits give low values 1 | locus YJR066W, strain TOR1, hits give low values 0.917
